# USP17 inh: human USP17-like deubiquitinase inhibition. inhibition, % at 50 µM. AID 1645855. A8MUK1. purified USP17, Ub-rhodamine cleavage fluorescence, 3 h. hit rate 6.5% among 47,000
# Target sequence (A8MUK1 whole entry, looked up): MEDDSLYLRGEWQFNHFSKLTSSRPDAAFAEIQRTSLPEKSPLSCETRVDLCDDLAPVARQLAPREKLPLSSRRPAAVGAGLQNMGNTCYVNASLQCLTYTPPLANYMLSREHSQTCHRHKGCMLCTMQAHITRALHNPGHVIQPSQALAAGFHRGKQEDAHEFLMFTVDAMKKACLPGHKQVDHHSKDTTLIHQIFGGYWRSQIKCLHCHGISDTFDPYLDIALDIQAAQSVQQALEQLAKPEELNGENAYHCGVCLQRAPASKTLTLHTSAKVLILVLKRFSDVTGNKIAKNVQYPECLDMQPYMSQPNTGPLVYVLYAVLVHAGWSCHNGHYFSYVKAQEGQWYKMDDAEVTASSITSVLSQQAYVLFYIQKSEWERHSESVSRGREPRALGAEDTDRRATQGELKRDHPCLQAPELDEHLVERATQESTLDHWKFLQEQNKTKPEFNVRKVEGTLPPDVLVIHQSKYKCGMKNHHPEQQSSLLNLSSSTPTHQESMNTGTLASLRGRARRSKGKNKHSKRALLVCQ
# USP8 block: human USP8 deubiquitinase inhibition; purified USP8, Ub-rhodamine cleavage fluorescence, 30 min; inhibition, % at 20 µM; hit rate 4.2% among 47,000; AID 1645853
# USP30 block: human USP30 deubiquitinase inhibition | Q70CQ3 | purified USP30, Ub-rhodamine cleavage fluorescence | inhibition, % at 25 µM | hit rate 5.3% among 47,000
# USP28 inh: human USP28 deubiquitinase inhibition | purified USP28, Ub-rhodamine cleavage fluorescence, 30 min | inhibition, % at 25 µM | hit rate 3% among 47,000 | AID 1645857
# USP10 block: human USP10 deubiquitinase inhibition; hit rate 1.1% among 47,000; inhibition, % at 20 µM; AID 1645856; purified USP10, Ub-rhodamine fluorescence, 60 min
# A number is an active result; – = inactive; · = not tested or not shown. A selection: hits, their analogues and other compounds. The true share with any hit is near 14%. Rule as the data show it: active = inhibition above about 30%; inactive = the rest.
SMILES,USP17 inh,USP8 block,USP30 block,USP28 inh,USP10 block
CCS(=O)(=O)c1ccccc1C(=O)Nc1ccc2sc(C)nc2c1,–,–,–,54.7,–
COc1cc(OC)c2cc(C(=O)N[C@@H](Cc3ccccc3)C(=O)O)n(C)c2c1,35.8,58.4,–,–,–
O=C(Nc1ccncc1)c1cn(Cc2ccccc2)cc2c(=O)n(-c3ccccc3)nc1-2,–,–,50,–,–
O=C(OCc1cnc(Cl)s1)c1ccc([N+](=O)[O-])cc1,–,–,–,40.5,–
O=C(NCc1ccc(F)cc1)c1cn(CC2CCCO2)cc2c(=O)n(-c3ccccc3)nc1-2 (centres undefined),–,–,–,–,–
Cc1ccc(NC(=O)N2CCCC2c2cc(C(C)C)no2)cc1F (centres undefined),·,–,–,–,–
COc1ccc(-c2csc(-c3cc4c([nH]c3=O)CC(c3ccco3)CC4=O)n2)cc1 (centres undefined),–,–,–,–,–
Cc1ccc(C(=O)NCCc2nnc3ccc(SCC(=O)N4CCCc5ccccc54)nn23)cc1,–,–,–,–,–
COc1ccc2nc(C(=O)NCc3ccccc3OC)cn2n1,–,–,–,–,–
O=C(Nc1nc2c(s1)CN(C(=O)/C=C/c1ccco1)CC2)c1cnccn1,–,–,–,–,–
Cc1ncc(-c2ccc(C)c(S(=O)(=O)Nc3c(C)cccc3C)c2)o1,–,–,–,–,–
COc1cc(/C=C/C(=O)Nc2nnc(C3CC3)s2)cc(OC)c1OC,–,–,–,–,–
CC(C)C[C@H](NC(=O)N1CCn2c1nc1ccccc12)C(=O)NCCc1ccccc1,–,–,–,–,–
O=C(Nc1ccccc1Br)c1ccn(COc2ccccc2F)n1,65,–,34,–,–
Cc1ccc(-c2cc(NC(=O)C(C)C)c(=O)n(CC(=O)Nc3ccc(F)cc3F)n2)cc1,–,–,–,–,–
COc1cc(C(=O)N2CCC3(CC2)N=C(c2ccc(Cl)cc2)C(=O)N3)cc(OC)c1OC,–,–,–,–,–
Cc1cn2c(=O)cc(COc3cccc(C(F)(F)F)c3)nc2s1,–,–,–,–,–
CN(C(=O)C1(c2ccc(Cl)cc2)CC1)c1nc2c(s1)CCc1occc1-2,–,–,–,–,–
CCOc1ccc2nc(-n3nc(C)c4c3NC(=O)CC4c3cc(C)sc3C)sc2c1 (centres undefined),–,–,36,–,–
O=C(NC(Cc1ccccc1)c1nc2ccccc2[nH]1)c1cc(=O)[nH]c2ccccc12 (centres undefined),60.9,–,56.2,–,–
O=c1c2ccccc2nc(CSc2nc3ccc4[nH]snc4c3n2)n1-c1ccccc1,51,–,37,51,–
CC(C)OCCCN1C(=O)C2C(C(=O)Nc3ccc(Oc4ccccc4)cc3)C3C=CC2(O3)C1C(=O)NC1CCCCC1 (centres undefined),50.7,–,–,–,–
COc1ccc(Sc2nc3ccccc3n3cnnc23)cc1,–,79,–,–,–
O=C(NCc1ccc2c(c1)OCO2)c1cc2c(s1)-c1ccccc1OC2,–,56,57,–,–
CCc1ccc(-c2cn3ccn(-c4ccccc4OC)c(=O)c3n2)cc1,–,–,–,–,–
SMILES,USP17 inh,USP8 block,USP30 block,USP28 inh,USP10 block
COCCn1c(C)cc(C(=O)c2sc(-c3c(N)n(C)c(=O)n(C)c3=O)nc2-c2ccccc2)c1C,35,–,–,–,–
CCOc1cc(N2CCOCC2)c(OCC)cc1NC(=O)c1cc(-c2ccncc2)nc2ccccc12,66,70,–,–,–
COc1ccc(-c2cc3nc(C)cc(Nc4ccc(F)cc4)n3n2)cc1OC,–,–,84.8,–,–
Cc1ccc(-n2ncc(C(=O)NCc3cccc(Cl)c3)c2C2CCNCC2)cc1Cl,·,–,44,–,–
CCC(=O)NC1CCN(c2nc3c(s2)c(C)nn3-c2ccc(OC)cc2)CC1,–,–,–,–,–
O=C(Nc1ccccc1F)c1ccc(C(=O)c2ccccc2)cc1,34.9,–,–,–,–
O=C(CCc1cn(CN2CCCCC2)c2ccccc12)N1CCCCCC1,–,–,–,–,–
Cc1ccsc1C1CCCCCN1S(=O)(=O)c1ccc(F)cc1 (centres undefined),–,–,–,–,–
COc1ccc(C2C(C(=O)NCc3ccccc3)=C(C)Nc3ncnn32)cc1 (centres undefined),–,–,–,–,–
